Screens (PubChem)
Compounds with a hit are over-represented: about 1.6% of the library has one in this group of screens.
KCNQ2 inh: rat KCNQ2 potassium channel inhibitors, primary screen, cell-based, CHO-K1, FluxOR thallium flux, B-score | B-score at 10 µM | Potassium voltage-gated channel subfamily KQT member 2 (Rattus norvegicus), O88943 | 1.1% of 310,000 active | 20 min; stronger effect = lower value;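 active = fluorescence ratio B-score at most minus 3 library SDs, with starting brightness B-score within 2 library SDs, cut at about -5.5 in these data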
Target sequence (O88943 whole entry, looked up): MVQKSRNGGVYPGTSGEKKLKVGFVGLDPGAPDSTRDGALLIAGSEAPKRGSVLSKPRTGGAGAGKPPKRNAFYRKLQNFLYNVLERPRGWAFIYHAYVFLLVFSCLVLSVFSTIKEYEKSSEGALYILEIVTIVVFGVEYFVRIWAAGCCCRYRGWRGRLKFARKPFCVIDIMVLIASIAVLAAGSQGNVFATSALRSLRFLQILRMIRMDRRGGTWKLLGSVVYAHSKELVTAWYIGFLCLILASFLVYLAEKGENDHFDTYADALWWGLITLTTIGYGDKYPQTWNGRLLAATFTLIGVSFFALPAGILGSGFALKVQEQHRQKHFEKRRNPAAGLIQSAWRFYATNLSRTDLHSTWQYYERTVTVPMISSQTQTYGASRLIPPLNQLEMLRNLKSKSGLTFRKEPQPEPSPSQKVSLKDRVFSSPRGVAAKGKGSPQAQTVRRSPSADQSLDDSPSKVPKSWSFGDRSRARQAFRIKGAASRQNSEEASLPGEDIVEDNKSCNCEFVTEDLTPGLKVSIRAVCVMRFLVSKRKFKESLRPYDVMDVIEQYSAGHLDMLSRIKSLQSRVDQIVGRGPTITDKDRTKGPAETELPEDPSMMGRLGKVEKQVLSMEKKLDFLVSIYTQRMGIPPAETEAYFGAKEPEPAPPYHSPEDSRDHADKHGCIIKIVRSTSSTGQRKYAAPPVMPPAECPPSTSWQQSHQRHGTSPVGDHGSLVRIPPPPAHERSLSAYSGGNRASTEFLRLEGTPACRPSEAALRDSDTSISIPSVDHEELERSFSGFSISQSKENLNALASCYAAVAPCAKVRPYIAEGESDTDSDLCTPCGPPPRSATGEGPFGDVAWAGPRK
KCNQ2 enhance: potentiators of rat KCNQ2 potassium channel. Potassium voltage-gated channel subfamily KQT member 2 (Rattus norvegicus), O88943. CHO-K1 KCNQ2, FluxOR thallium flux fluorescence; stronger effect = higher value. B-score at 10 µM. 0.54% of 310,000 active. AID 2239, 2010;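 active = fluorescence ratio B-score at least 3 SD of library B-scores, with initial fluorescence B-score within 3 of them, cut at about 5.3 in these data; same plate scores as AID 2156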;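 also: B-score of peak minus minimum over baseline fluorescence ratio after K+ and Tl+ stimulus; positive B-score means potentiation of KCNQ2 with more thallium influx and brighter signal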
Numbers without * were called inactive; i = inactive; / = not tested or not shown.

SMILES	KCNQ2 inh	KCNQ2 enhance
Nc1cc(-c2ccc(Cl)cc2)nn1S(=O)(=O)c1cccc2nsnc12	i	5.1
C#CCOc1nc(C)cc(C)c1S(=O)(=O)c1ccccc1C	i	0.79
O=C(c1ccc(Cl)cc1)N1CCc2ccccc21	i	/
O=C(O)c1ccc(NC(=O)c2ccco2)c(NC(=O)c2ccco2)c1	i	/
O=C(NCCCNC(=O)c1ccco1)c1ccc(Cl)cc1	i	/
Cc1ccc(/C=C/C(=O)N2CCN(c3ncccn3)CC2)o1	i	8.9*
O=C(/C=C/c1cn(CC(O)CN2CCCCC2)c2ccccc12)c1cccs1 (configuration not stated)	i	/
CCCc1nc2ccccc2c(=O)n1NC(=O)c1c(O)c2cccc3c2n(c1=O)CCC3	i	0.07
Cc1c(NC(=O)c2cc(-n3cnnc3)ccc2Cl)cccc1-c1nc2ccccc2o1	i	0.39
Cc1ccc(NC(=O)c2nnn(CC(=O)Nc3ccccc3)c2N)cc1C	i	0.96
COc1ccc(CCN(Cc2nc(-c3ccccc3)no2)Cc2nc(-c3ccccc3)no2)cc1OC	-6.2*	-6.2
CCn1nnc2sc3c(c2c1=O)CCC(C)C3 (configuration not stated)	i	/
O=S(=O)(NC1c2cccc3cccc(c23)C1Sc1ncccn1)c1ccc(Cl)cc1 (configuration not stated)	-6.3*	-6.3
Cc1cc(C(=O)CN2CCC(C)CC2)c(C)n1-c1ccccc1F	i	2.5
COC(=O)c1ccc(NC(=O)CCc2nnc3ccc(N4CCC5(CC4)OCCO5)nn23)cc1	i	/
CCC(C)n1c(=S)[nH]c2c(sc3ccc([N+](=O)[O-])cc32)c1=O (configuration not stated)	i	25*
CCC1(c2ccc(F)cc2)NC(=O)N(CC(=O)Nc2ccc(N3CCCCC3)cc2)C1=O (configuration not stated)	i	/
O=C(CN1CCN(Cc2ccccc2)CC1)N=Nc1c(O)[nH]c2ccccc12	i	0.24
O=C(NCC1(c2ccccc2)CCCC1)C1(c2ccccc2)CCCC1	-7*	-7
CCC(C)[C@H](NC(=O)Nc1ccc2c(c1)OCCO2)C(=O)O (some centres not stated)	i	0.42
Oc1ccccc1CN(Cc1ccco1)CC(O)COCc1ccc(Cl)cc1 (configuration not stated)	-6.1*	-6.1
Cc1ccc(/C=C/C(=O)c2ccccc2)cc1	i	/
COc1ccc(-c2csc(NC(=O)c3ccccc3Br)c2C(=O)O)cc1	i	1.8
CCn1c(COc2ccc(=O)n(-c3ccccc3)n2)nnc1SCc1ccc(C)cc1	i	/
CC(C)CNC(=S)N1CCC(NC(=O)C23CC4CC(CC(C4)C2)C3)CC1	i	0.54
SMILES	KCNQ2 inh	KCNQ2 enhance
O=[N+]([O-])c1cc(-c2ncccn2)c([N+](=O)[O-])s1	-9.6*	-9.6
CCC(c1nnnn1C1CCCC1)N1CCN(Cc2ccccc2)CC1 (configuration not stated)	i	/
O=C(NCC1CCCC(CNC(=O)N2CCc3ccccc32)C1)N1CCc2ccccc21 (configuration not stated)	-5.8*	-5.8
Cc1occc1C(=O)NNC(=O)COc1ccc(Br)cc1Br	i	/
COc1ccc(NC(=O)N(C2CCCCC2)C(C)c2cccnc2)c(OC)c1 (configuration not stated)	i	/
O=C(Nc1nc2ccccc2s1)C1CCCN1S(=O)(=O)c1ccc(Cl)cc1 (configuration not stated)	-5.6*	-5.6
COC(=O)[C@H](C)NC(=O)NC1CCCc2ccccc21 (some centres not stated)	-6.5*	-6.5
CCCCCOC(=O)Cn1c(=O)oc2ccccc21	i	/
COc1ccc(-c2nc(N)ncc2-c2csc(C)n2)c(O)c1	i	/
CCCNC(=S)NCCN1CCCCC1	i	/
C/C(=N\NC(=O)CSCc1ccc([N+](=O)[O-])cc1)c1ccccc1	i	1.1
COc1ccccc1C(=O)C1CCCN(C(=O)C2=CC(=O)CC(C)(C)O2)C1 (configuration not stated)	i	1.2
O=C(NCC1CCCN1S(=O)(=O)c1cccs1)c1c(F)cccc1F (configuration not stated)	i	/
Cc1ccc(-c2ccc(C(=O)O)[nH]2)cc1	i	/
O=C(Nc1ccccc1F)C(=Cc1sc(N2CCOCC2)nc1-c1ccccc1)C(=O)Nc1ccccc1F	-6.5*	-6.5
COc1ccc2nc(/N=C/c3c(C)[nH]n(-c4ccc(C)cc4)c3=O)sc2c1	i	21*
COc1ccc(OC)c(-c2csc(N(Cc3ccco3)C(=O)c3cccs3)n2)c1	i	/
Cc1ccc(S(=O)(=O)N(C)c2c(C)ccc(S(=O)(=O)N3CCN(C)CC3)c2C)cc1	i	/
COc1ccc(C(=O)CC(c2ccccc2)C2C(=O)CCCC2=O)cc1 (configuration not stated)	i	0.02
Cc1nc2ccccc2c(-c2ccccc2)c1CC(=O)O	i	/
COc1cccc(CC2(CO)CCCN(Cc3cnn(-c4ccccc4)c3)C2)c1 (configuration not stated)	i	0.67
Cc1ccc2c(c1)NC(=O)C(CC(=O)NCc1ccc(F)cc1)O2 (configuration not stated)	i	0.61
Cc1ccc(C)c(CN2CCCN(Cc3cc(C)ccc3C)S2(=O)=O)c1	i	/
O=C(NC1CC2CCCC(C1)N2S(=O)(=O)c1ccccc1)C1CCCCC1 (configuration not stated)	i	/
CC(C)(C)C1CCc2c(sc(NC(=O)c3cccs3)c2C(=O)N2CCCCC2)C1 (configuration not stated)	-8.1*	-8.1
SMILES	KCNQ2 inh	KCNQ2 enhance
CCCCNc1c(-c2ccc(SC3CCCCC3)cc2)nc2ccccn12	i	/
COc1ccccc1C(c1nnnn1C1CCCC1)N1CCN2CCCC2C1 (configuration not stated)	i	/
COc1c(C)cc(C(=O)C2CCCN(C(=O)c3cccc(-n4cccn4)c3)C2)cc1C (configuration not stated)	i	/
C/C(=N\NC(=O)COc1ccccc1-c1ccccc1)c1ccccn1	i	/
Oc1oc(-c2cccc3ccccc23)nc1/C=N/c1nccs1	i	9.4*
Cc1ccc(S(=O)(=O)CC(=O)Nc2nc(-c3ccccc3)cs2)cc1	i	/
CCCN(CCC)C(=O)Cn1c(=O)c2ccccc2n2c(=S)sc(-c3ccccc3C)c12	-6.8*	-6.8
CCCc1c(-c2ccc(O)cc2)nn(-c2ccc(O)cc2)c1-c1ccc(O)cc1	-6.6*	-6.6
O=C(CSc1ccc2nnc(-c3ccc(Cl)cc3)n2n1)N1CCCc2ccccc21	i	0.82
O=C(N/N=C/c1cc(Br)ccc1O)c1ccccc1Cl	i	9.1*
CCOc1ccc(-c2nnc(-c3cccs3)o2)cc1OCC	i	0.83
CC1Cc2ccccc2N1C(=O)CSc1nnc(NC(=O)Cc2cccs2)s1 (configuration not stated)	i	/
CCCCSCCCNC(=O)Nc1ccc(CC)cc1	i	5.6*
Cc1ccc(Cl)cc1NS(=O)(=O)Cc1ccccc1	i	/
CCCCC(=O)Nc1ccc2c3c(cccc13)CC2	i	19*
CSCc1ccc(C(=O)N2CCCC(Nc3ccc4c(c3)OCCO4)C2)o1 (configuration not stated)	i	0.77
Cc1ccc(-n2c(SCC(=O)Nc3ccc4c5c(cccc35)CC4)nc(O)c(C)c2=O)cc1	i	7*
